PubChem BioAssay (NCI)
Where “and” joins values, the source holds several entries; their conditions need not be identical. Identical values can stand only once. The panel holds about 83,000 compounds, 20% with a hit somewhere; the sample as a whole holds those more often.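 For each line, cells grew in 96-well plates with the test compound present at a single concentration for 48 hours.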 Calls of active or inactive are those of the source. The calls were made as follows: active = growth percent below 10; inactive = the rest.

Tested on: MDA-MB-468 breast
Assay: NCI-60 one-dose screen, 48 h (100 = growth as untreated, 0 = no growth, -100 = all killed)
Details: 10 µM unless noted

SMILES | growth
COc1cc2ncnc(Oc3ccc(NC(=O)Nc4ccc(C5(C#N)CCCC5)cc4)c4ccccc34)c2cc1OC | 38.2% (inactive)
CCCSc1nc(Nc2ccc(/C(C)=N\NC(N)=S)cc2)c(C#N)c(-c2ccc(OC)cc2)n1 | 93.1% (inactive)
Cn1cc(-c2ccc3nc(-c4ccc(CC(=O)Nc5cc(C(C)(C)C)no5)cc4)cnc3c2)cn1 | 14.8% [30 µM] (inactive)
COc1ccc(C(=O)/C=C/c2ccc(OCc3ccc(C)cc3)c(OC)c2)cc1OC | 49.9% (inactive)
COc1ccc(Nc2nc(NCc3ccccc3)c3ccccc3n2)cc1 | 40.2% (inactive)
Cc1nc2c(nnn2-c2ccccc2)c2nc(-c3ccc(Cl)cc3)oc(=O)c12 | 106% (inactive)
CN(C)CCCCNc1ccc(NCCCCN(C)C)c2c1C(=O)c1c(O)ccc(O)c1C2=O | 96.8% (inactive)
Cn1cc2c(c1)-c1nc(Nc3ccccc3)ncc1CC2 | 47.6% (inactive)
CC(C)[C@H]1CCC2=C3CC[C@]45OC(=O)[C@@]6(CCC(C)(C)C[C@H]64)CC[C@@]5(C)[C@]3(C)CC[C@@]21C | 76.4% [100 µM] (inactive)
C/C(=N\O)c1ccc(Cl)cc1 | 108% (inactive)
COc1ccc(-c2nc(SCC(C)C)nc(N/N=C\c3cccc([N+](=O)[O-])c3)c2C#N)cc1 | 58.1% (inactive)
COc1ccc(N2CCN(Cc3cc(C(=O)/C=C/c4c[nH]c5ccccc45)ccc3O)CC2)cc1 | 99.5% (inactive)
C=NNc1ccccc1 | 91.2% (inactive)
COc1ccc(OC)c(-c2cc(-c3ccc(Cl)cc3)c3c(N)c(C(=O)c4ccc(Cl)cc4)sc3n2)c1 | 117% (inactive)
CCCCCCCCCCCCNC(=O)[C@H]1CSC(c2cc(Br)cs2)N1 (stereo not given in full) | -48.7% (active)
COc1ccc2c(c1)c(-c1nc(-c3cn(C)c4ncccc34)cs1)cn2CCO | -16.8% (active)
CC(=O)OCCC(C)CCC=C(C)C (stereo not given) | 122% (inactive)
CCOC(=O)C(N)Cc1cc(I)c(O)c(I)c1 (stereo not given) | 101% (inactive) and 113% (inactive)
O=C(Nc1ccc2cc3ccc(NC(=O)N4CCCCCC4)cc3nc2c1)N1CCCCCC1 | -48.5% (active)
O=C(Nc1nc2ccc(C(=O)N3CCN(/C=C/c4ccccc4)CC3)cc2s1)c1ccc(NCCc2ccccc2)c([N+](=O)[O-])c1 | 22.6% (inactive)

SMILES | growth
Cc1nn(-c2ccc(Br)cc2)c2nc(CCl)[nH]c(=O)c12 | 94% (inactive)
CCn1cc(C(=O)O)c(=O)c2cc(F)c(N3CCN(S(=O)(=O)c4c(C)cc(C)cc4C)CC3)cc21 | 80.3% (inactive)
COc1cc(CNCCCN2C(=O)c3ccc4c5c(ccc(c35)C2=O)C(=O)N(CCCNCc2cc(OC)c(OC)c(OC)c2)C4=O)cc(OC)c1OC | -93.3% (active)
Cc1ccc(C(C)C)c(OCC(=O)O)c1 | 98.9% (inactive)
O=Nc1ccc(O)cc1 | 78.3% (inactive) and 93.9% (inactive)
Cc1nn(-c2ccc(Cl)cc2)c(C)c1N=Nc1ccc2oc(=O)ccc2c1 | 98.5% (inactive)
COc1ccc2c(c1)OC(N(C(C)=O)C(C)=O)=C(C#N)C2c1ccc(F)cc1 (stereo not given) | -36.1% (active)
Cc1ccn2c(-c3csc(Nc4cccc(O)c4)n3)c(C)nc2c1 | -33.1% (active)
COc1cccc(-c2nc3sccn3c2-c2ccnc(NCCCNS(=O)(=O)c3cccc(F)c3)c2)c1 | 8.57% (active)
O=C1Nc2ccc(Cl)cc2/C1=C/c1ccc(OCc2ccc(F)cc2)cc1 | 97.3% (inactive)
Nc1nc2c(nnn2Cc2ccc(Cl)c(Cl)c2)c(=O)[nH]1 | 103% (inactive)
COc1ccc(/C=C2\COc3ccc(O)cc3C2=O)cc1 | 85.7% (inactive)
COc1ccc(/C=C/C(c2cc(OC)c(OC)c(OC)c2)n2ccnc2)cc1O (stereo not given) | 40.6% (inactive)
CC[C@H](CC[C@@H](C)[C@H]1CC[C@H]2[C@@H]3CC(=O)C4=CC(=O)/C(=C/c5ccc([N+](=O)[O-])cc5)C[C@]4(C)[C@H]3CC[C@]12C)C(C)C | 104% (inactive)
Cc1ccc(S(=O)(=O)OC[C@@]2(C)CC[C@]3(C)CC[C@]4(C)C(=C3C2)C=C[C@@H]2[C@@]3(C)CCCNC(C)(C)[C@@H]3CC[C@]24C)cc1 | -88.5% (active)
COC(=O)/C(=C\c1c(-c2ccccc2)[nH]c2ccccc12)S(C)(=O)=O | 36.3% (inactive)
Cc1ccc(NC(=O)c2cccc(CN3CCN(C)CC3)c2)cc1Oc1ccc(-c2[nH]nc3ncnc(N)c23)cc1 | 51.3% (inactive)
CN1CCN(CCC=C2c3ccccc3Sc3ccc(S(=O)(=O)N(C)C)cc32)CC1 | 21.1% (inactive)
O=C(N/N=C/c1cccc(O)c1O)c1ccccc1 | -12.6% (active)
O=C1/C(=C/c2ccccc2[N+](=O)[O-])Oc2ccc(O)c(O)c21 | 37.5% (inactive)
